The supplement of paper PMC10849652
Targets with a hit are over-represented here; the source holds about 8,800 in all. About 0.5% of all pairs of compound and target were hits.

compound: Cc1ncc(-c2ccnc(Nc3ccc(S(C)(=O)=O)cc3)n2)n1C(C)C; assay: log2 fold change, soluble protein after heating vs DMSO (PISA); higher = thermal stabilisation; K562 lysate, 10 uM; active = over 0.2 and 3.5 SD of the protein, either way, in both replicates (recomputed)
Outline: (§1)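 Log-two fold change in thermal stability relative to solvent controls is reported from duplicates. For each sample, crude K562 extract from dounce-homogenised pellets in PBS pH 7.4 with 1 mM MgCl2, at 1 mg/mL protein, was treated with 10 μM compound for 30 min. Aliquots heated for 3 min across 48°C-58°C were pooled, brought to 0.5% NP-40 at 4°C and cleared at 21,000xg for 90 min. The supernatant was quantified by TMTpro 16plex LC-MS/MS with channel sums equalised.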

Chain of UniProt Q5TAX3 (Q5TAX3 whole entry, looked up): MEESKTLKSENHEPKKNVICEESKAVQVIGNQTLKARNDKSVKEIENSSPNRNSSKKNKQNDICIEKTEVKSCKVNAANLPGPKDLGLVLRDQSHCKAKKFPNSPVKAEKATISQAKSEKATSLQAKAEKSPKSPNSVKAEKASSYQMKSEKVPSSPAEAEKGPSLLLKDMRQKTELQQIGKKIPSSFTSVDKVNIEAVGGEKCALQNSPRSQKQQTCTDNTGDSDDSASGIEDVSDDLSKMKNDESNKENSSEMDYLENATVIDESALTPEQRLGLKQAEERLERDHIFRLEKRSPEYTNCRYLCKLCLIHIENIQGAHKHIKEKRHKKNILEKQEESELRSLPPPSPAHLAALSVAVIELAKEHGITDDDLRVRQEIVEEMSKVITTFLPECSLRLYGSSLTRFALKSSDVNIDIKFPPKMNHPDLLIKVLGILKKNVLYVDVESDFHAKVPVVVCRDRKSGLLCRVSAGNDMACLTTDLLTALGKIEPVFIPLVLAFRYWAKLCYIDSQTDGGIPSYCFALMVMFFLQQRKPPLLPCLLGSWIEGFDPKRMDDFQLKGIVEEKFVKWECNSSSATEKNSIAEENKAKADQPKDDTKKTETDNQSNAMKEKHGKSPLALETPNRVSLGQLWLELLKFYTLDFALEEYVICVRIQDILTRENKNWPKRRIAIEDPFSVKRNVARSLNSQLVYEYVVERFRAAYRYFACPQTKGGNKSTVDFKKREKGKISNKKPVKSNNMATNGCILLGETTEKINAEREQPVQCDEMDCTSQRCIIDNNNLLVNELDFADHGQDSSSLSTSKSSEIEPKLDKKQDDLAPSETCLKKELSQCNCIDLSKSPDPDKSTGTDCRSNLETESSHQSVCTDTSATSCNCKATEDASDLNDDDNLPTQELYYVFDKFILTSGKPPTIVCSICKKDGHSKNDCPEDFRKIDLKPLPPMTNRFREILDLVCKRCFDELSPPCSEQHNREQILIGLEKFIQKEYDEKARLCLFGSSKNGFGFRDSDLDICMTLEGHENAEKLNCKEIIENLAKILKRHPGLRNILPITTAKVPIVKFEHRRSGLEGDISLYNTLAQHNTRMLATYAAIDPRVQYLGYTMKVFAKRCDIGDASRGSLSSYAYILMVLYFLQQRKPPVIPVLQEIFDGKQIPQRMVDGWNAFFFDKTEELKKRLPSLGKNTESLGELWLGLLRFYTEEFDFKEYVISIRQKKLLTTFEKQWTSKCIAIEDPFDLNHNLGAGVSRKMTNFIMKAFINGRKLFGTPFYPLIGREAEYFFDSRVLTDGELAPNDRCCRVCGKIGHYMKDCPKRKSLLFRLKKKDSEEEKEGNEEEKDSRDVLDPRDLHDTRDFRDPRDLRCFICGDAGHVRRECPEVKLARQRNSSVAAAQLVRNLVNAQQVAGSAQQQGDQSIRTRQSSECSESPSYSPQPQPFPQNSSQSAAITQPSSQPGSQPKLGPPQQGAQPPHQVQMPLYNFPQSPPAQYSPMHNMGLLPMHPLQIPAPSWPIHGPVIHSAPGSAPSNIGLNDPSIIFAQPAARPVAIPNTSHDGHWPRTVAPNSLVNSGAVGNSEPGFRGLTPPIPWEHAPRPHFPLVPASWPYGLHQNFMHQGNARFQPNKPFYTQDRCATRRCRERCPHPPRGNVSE
Chain of UniProt P33981 (P33981 whole entry, looked up): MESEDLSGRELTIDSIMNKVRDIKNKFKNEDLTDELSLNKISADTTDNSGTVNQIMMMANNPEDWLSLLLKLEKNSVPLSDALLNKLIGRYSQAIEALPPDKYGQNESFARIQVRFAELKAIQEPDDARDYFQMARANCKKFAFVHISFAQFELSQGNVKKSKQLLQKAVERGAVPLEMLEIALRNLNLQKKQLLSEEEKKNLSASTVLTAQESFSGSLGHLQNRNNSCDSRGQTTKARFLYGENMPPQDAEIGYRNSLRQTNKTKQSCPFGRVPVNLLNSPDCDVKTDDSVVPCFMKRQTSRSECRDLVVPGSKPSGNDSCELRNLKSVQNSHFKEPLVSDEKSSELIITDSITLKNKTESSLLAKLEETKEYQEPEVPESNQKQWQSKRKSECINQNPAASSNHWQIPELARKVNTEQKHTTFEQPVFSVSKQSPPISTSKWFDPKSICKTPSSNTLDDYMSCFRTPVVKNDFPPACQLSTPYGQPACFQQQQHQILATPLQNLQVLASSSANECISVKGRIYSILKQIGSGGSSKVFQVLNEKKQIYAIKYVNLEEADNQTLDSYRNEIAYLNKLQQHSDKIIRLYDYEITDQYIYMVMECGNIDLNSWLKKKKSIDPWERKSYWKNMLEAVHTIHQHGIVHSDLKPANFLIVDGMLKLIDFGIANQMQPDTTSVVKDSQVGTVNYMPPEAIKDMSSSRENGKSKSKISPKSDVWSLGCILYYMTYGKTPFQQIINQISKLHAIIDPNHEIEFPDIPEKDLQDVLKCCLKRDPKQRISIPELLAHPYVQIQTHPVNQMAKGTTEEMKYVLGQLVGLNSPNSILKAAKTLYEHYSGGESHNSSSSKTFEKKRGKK
Chain of UniProt Q12933 (Q12933 whole entry, looked up): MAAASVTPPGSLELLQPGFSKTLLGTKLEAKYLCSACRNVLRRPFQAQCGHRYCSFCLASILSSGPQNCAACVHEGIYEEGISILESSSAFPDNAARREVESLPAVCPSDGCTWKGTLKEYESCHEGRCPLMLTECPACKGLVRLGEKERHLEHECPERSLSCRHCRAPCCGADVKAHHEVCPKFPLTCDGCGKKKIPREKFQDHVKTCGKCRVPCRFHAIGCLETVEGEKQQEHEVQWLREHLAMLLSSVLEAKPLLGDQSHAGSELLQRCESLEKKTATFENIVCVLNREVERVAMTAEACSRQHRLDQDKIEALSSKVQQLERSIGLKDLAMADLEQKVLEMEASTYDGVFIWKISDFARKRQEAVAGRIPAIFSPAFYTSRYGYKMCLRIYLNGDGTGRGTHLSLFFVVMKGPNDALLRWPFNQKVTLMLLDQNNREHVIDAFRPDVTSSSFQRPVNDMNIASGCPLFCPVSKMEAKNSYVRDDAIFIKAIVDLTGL
Chain of UniProt O60704 (O60704 whole entry, looked up): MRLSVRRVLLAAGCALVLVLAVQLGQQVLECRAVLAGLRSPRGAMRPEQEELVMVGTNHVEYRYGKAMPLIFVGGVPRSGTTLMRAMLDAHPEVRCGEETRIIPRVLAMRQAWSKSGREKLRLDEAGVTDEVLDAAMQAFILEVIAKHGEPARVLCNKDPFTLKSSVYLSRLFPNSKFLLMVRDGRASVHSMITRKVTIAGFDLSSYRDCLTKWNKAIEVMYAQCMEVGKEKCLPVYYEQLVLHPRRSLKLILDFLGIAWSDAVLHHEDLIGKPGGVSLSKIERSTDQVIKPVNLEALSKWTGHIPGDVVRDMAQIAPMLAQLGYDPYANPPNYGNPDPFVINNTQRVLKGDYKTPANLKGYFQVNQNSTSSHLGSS
Chain of UniProt Q96CW5 (Q96CW5 whole entry, looked up): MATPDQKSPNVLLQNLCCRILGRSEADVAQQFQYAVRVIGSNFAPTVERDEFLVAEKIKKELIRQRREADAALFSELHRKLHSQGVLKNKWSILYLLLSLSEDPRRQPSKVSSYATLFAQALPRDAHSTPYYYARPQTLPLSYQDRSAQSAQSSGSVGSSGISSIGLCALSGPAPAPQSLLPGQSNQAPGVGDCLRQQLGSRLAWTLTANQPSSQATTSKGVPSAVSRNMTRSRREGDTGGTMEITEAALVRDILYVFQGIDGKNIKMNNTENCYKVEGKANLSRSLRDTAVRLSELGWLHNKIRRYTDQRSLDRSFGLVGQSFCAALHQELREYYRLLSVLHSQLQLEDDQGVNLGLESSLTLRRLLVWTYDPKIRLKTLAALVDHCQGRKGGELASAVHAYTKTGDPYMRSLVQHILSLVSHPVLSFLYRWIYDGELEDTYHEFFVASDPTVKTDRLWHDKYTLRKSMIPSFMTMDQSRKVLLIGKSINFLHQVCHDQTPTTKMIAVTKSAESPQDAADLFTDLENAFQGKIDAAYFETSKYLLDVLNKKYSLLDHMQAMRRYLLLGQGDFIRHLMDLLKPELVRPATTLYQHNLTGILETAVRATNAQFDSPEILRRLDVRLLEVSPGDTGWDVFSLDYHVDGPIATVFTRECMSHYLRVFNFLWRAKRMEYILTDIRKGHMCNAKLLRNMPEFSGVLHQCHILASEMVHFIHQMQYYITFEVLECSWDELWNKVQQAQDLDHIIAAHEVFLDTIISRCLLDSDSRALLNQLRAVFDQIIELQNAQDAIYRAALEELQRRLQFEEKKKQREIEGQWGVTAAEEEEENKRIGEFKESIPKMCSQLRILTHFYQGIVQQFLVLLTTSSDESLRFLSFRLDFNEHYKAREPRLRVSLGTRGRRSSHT
Chain of UniProt Q96S44 (Q96S44 whole entry, looked up): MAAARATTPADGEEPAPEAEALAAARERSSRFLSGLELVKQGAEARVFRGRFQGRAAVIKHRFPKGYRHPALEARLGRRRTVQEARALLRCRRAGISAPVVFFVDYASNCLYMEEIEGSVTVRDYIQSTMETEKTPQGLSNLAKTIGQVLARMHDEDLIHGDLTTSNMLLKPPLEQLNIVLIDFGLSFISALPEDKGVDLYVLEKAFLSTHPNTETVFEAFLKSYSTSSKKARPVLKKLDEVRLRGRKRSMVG
Chain of UniProt Q9H4B7 (Q9H4B7 whole entry, looked up): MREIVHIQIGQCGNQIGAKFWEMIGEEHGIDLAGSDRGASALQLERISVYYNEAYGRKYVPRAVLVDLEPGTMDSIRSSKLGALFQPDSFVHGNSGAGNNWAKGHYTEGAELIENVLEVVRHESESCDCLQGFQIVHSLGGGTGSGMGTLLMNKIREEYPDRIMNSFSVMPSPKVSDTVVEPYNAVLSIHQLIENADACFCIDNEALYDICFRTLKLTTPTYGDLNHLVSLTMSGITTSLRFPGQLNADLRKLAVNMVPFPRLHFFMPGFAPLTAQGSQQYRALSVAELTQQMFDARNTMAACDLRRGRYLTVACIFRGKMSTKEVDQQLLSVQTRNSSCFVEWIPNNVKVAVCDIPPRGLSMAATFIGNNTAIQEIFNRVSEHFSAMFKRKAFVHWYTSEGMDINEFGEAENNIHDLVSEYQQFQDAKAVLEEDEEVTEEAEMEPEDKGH

log2 fold change, inactive:
TBCE (UniProt Q15813) -0.01, TNPO3 (UniProt Q9Y5L0) 0.003, TRIM33 (UniProt H0Y612) 0.138, TPST2 (UniProt O60704) 0.016, UBR4 (UniProt Q5T4S7) 0.001, TTK (UniProt P33981) 0.185, TP53RK (UniProt Q96S44) 0.047, TUBGCP3 (UniProt Q96CW5) 0.043, UBR3 isoform 4 (UniProt Q6ZT12) -0.005, TRIM33 isoform 2 (UniProt Q9UPN9) -0.015, TOE1 (UniProt Q96GM8) 0.04, UBA1 (UniProt P22314) 0.002, TUBB1 (UniProt Q9H4B7) -0.004, TUBGCP2 isoform 4 (UniProt Q9BSJ2) 0.012, TPM4 isoform 2 (UniProt P67936) 0.076, TMOD1 (UniProt P28289) -0.02, TRAPPC10 (UniProt P48553) -0.003, TRMT12 (UniProt Q53H54) 0.062, TSPAN13 (UniProt O95857) 0.121, UBE2H (UniProt P62256) 0.02, TLE3 isoform 5 (UniProt Q04726) -0.06, TSFM (UniProt P43897) -0.028, TRMT2A (UniProt Q8IZ69) -0.011, TUBA1B (UniProt P68363) -0.036, TUT4 (UniProt Q5TAX3) 0.001, TBL2 (UniProt Q9Y4P3) -0.004, TK1 (UniProt P04183) 0.003, TTC5 (UniProt Q8N0Z6) -0.016, TRNAU1AP (UniProt Q9NX07) 0.046, UBR5 (UniProt O95071) -0.019, TRAF2 isoform 2 (UniProt Q12933) 0.042, UCHL5 isoform 3 (UniProt Q9Y5K5) 0.001, TRIM23 (UniProt P36406) -0.046, TRIM11 (UniProt Q96F44) 0.055

compound: Cn1cc(-c2ccc3c(c2)CCN3C(=O)Cc2cccc(C(F)(F)F)c2)c2c(N)ncnc21; assay: as above
Outline: as §1

log2 fold change, inactive:
TBCE (UniProt Q15813) 0.049, TNPO3 (UniProt Q9Y5L0) 0.009, TRIM33 (UniProt H0Y612) -0.033, TPST2 (UniProt O60704) 0.008, UBR4 (UniProt Q5T4S7) 0.018, TTK (UniProt P33981) 0.013, TP53RK (UniProt Q96S44) 0.057, TUBGCP3 (UniProt Q96CW5) 0.038, UBR3 isoform 4 (UniProt Q6ZT12) 0.014, TRIM33 isoform 2 (UniProt Q9UPN9) 0.021, TOE1 (UniProt Q96GM8) 0.015, UBA1 (UniProt P22314) 0.028, TUBB1 (UniProt Q9H4B7) 0.002, TUBGCP2 isoform 4 (UniProt Q9BSJ2) 0.064, TPM4 isoform 2 (UniProt P67936) -0.011, TMOD1 (UniProt P28289) 0.014, TRAPPC10 (UniProt P48553) 0.02, TRMT12 (UniProt Q53H54) -0.017, TSPAN13 (UniProt O95857) -0.35, UBE2H (UniProt P62256) 0.021, TLE3 isoform 5 (UniProt Q04726) 0.028, TSFM (UniProt P43897) 0.017, TRMT2A (UniProt Q8IZ69) 0.013, TUBA1B (UniProt P68363) 0.01, TUT4 (UniProt Q5TAX3) -0.001, TBL2 (UniProt Q9Y4P3) 0.014, TK1 (UniProt P04183) -0.009, TTC5 (UniProt Q8N0Z6) 0.047, TRNAU1AP (UniProt Q9NX07) 0.015, UBR5 (UniProt O95071) 0.019, TRAF2 isoform 2 (UniProt Q12933) 0.01, UCHL5 isoform 3 (UniProt Q9Y5K5) 0.006, TRIM23 (UniProt P36406) 0.136, TRIM11 (UniProt Q96F44) 0.023

compound: Cn1cc(CNCC2CCN(c3ncc(C(=O)NO)cn3)CC2)c2ccccc21 [quisinostat]; assay: as above
Outline: as §1

log2 fold change, inactive:
TBCE (UniProt Q15813) -0.025, TNPO3 (UniProt Q9Y5L0) -0.001, TRIM33 (UniProt H0Y612) -0.238, TPST2 (UniProt O60704) -0.076, UBR4 (UniProt Q5T4S7) -0.014, TTK (UniProt P33981) -0.062, TP53RK (UniProt Q96S44) 0.002, TUBGCP3 (UniProt Q96CW5) -0.083, UBR3 isoform 4 (UniProt Q6ZT12) -0.069, TRIM33 isoform 2 (UniProt Q9UPN9) -0.035, TOE1 (UniProt Q96GM8) -0.036, UBA1 (UniProt P22314) -0.019, TUBB1 (UniProt Q9H4B7) 0.079, TUBGCP2 isoform 4 (UniProt Q9BSJ2) -0.091, TPM4 isoform 2 (UniProt P67936) 0.122, TMOD1 (UniProt P28289) -0.007, TRAPPC10 (UniProt P48553) -0.006, TRMT12 (UniProt Q53H54) -0.074, TSPAN13 (UniProt O95857) 0.034, UBE2H (UniProt P62256) -0.015, TLE3 isoform 5 (UniProt Q04726) -0.102, TSFM (UniProt P43897) -0.016, TRMT2A (UniProt Q8IZ69) -0.023, TUBA1B (UniProt P68363) -0.021, TUT4 (UniProt Q5TAX3) -0.054, TBL2 (UniProt Q9Y4P3) -0.031, TK1 (UniProt P04183) -0.03, TTC5 (UniProt Q8N0Z6) -0.084, TRNAU1AP (UniProt Q9NX07) 0.012, UBR5 (UniProt O95071) -0.059, TRAF2 isoform 2 (UniProt Q12933) -0.024, UCHL5 isoform 3 (UniProt Q9Y5K5) -0.01, TRIM23 (UniProt P36406) -0.044, TRIM11 (UniProt Q96F44) -0.104
